Results from PubChem BioAssay (Tox21).
Inconclusive results are not listed. Activity calls are given as the source filed them. Unless noted, calls come from the whole dose curve; as a rule, active = well fitted curve in the direction sought with a large enough effect in the repeat runs; inconclusive = weak or mixed curves; inactive = no such curve, though single readings can be large; an effect the other way counts as inactive or inconclusive.

Columns and labels:
[1] = A CellTox Green Cytotoxicity Assay to monitor cytotoxicity in HepG2 cells - 0 hour (AID 1224882); note: nearly all actives have a fitted effect of over 35% in size
Outline: (§1)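 Cytotoxicity was tracked as dead-cell DNA fluorescence in HepG2 cells treated with test compounds at 37 C; each time-point value comes from one kinetic series spanning 0, 8, 16, 24, 32 and 40 h.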

[2] = A CellTox Green Cytotoxicity Assay to monitor cytotoxicity in HepG2 cells - 32 hour (AID 1224883); note: nearly all actives have a fitted effect of over 50% in size
Outline: as §1

[3] = qHTS RealTime-Glo MT Cell Viability Assay in HepG2 cells - 16 hour (AID 1224885); note: nearly all actives have a fitted effect of over 50% in size
Outline: (§2)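 Cells + NanoLuc/prosubstrate dispensed (600 cells/well) → 5 h at 37 C/5% CO2 → compounds in DMSO transferred → 40 h incubation at 37 C, luminescence read at 0, 8, 16, 24, 32, 40 h.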

[4] = qHTS RealTime-Glo MT Cell Viability Assay in HEK293 cells - 24 hour (AID 1224886); note: top concentration of the series differs between compounds; nearly all actives have a fitted effect of over 50% in size
Outline: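 Tox21 10K qHTS, HEK293, 600 cells/well, RealTime-Glo reagent co-dispensed with cells; 5 h preincubation, compound by pintool, 37 C, luminescence at 0–40 h.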

[5] = qHTS RealTime-Glo MT Cell Viability Assay in HEK293 cells - 8 hour (AID 1224887); note: top concentration of the series differs between compounds; nearly all actives have a fitted effect of over 50% in size
Outline: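 Kinetic, non-lysing viability readout. Seed HEK293 (600/well) with reagent, incubate 5 h at 37 C/5% CO2, pin 23 nL compound in DMSO, incubate at 37 C, read luminescence at 0, 8, 16, 24, 32, 40 h.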

[6] = A CellTox Green Cytotoxicity Assay to monitor cytotoxicity in HEK293 cells - 16 hour (AID 1224888); note: nearly all actives have a fitted effect of over 35% in size
Outline: (§3)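 Real-time, in one plate: 600 HEK293 cells/well with dead-cell DNA dye, pinned compound after 5 h, 37 C incubation over 40 h; viable cells give no appreciable fluorescence.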

[7] = qHTS RealTime-Glo MT Cell Viability Assay in HepG2 cells - 0 hour (AID 1224889); note: nearly all actives have a fitted effect of over 50% in size
Outline: as §2

[8] = A CellTox Green Cytotoxicity Assay to monitor cytotoxicity in HepG2 cells - 8 hour (AID 1224890); note: nearly all actives have a fitted effect of over 45% in size
Outline: as §1

[9] = qHTS assay to identify small molecule antagonists of the estrogen receptor alpha (ER-alpha) signaling pathway using the BG1 cell line in the presence of 0.1 nM 17-beta-estradiol - cell viability counter screen (AID 1259241); note: nearly all actives have a fitted effect of over 40% in size
Outline: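 VM7Luc4E2 cells (endogenous full-length ER-alpha, 4xERE-luciferase), cultured 5 days in charcoal-stripped serum, exposed to compounds with 0.1 nM 17beta-estradiol (final) for 22 hr at 37C. Viability read in same wells as live-cell protease fluorescence after 30 min.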

[10] = qHTS assay to identify small molecule antagonists of the androgen receptor (AR) signaling pathway using the MDA cell line in the presence of 0.5 nM R1881 - cell viability counter screen (AID 1259242); note: nearly all actives have a fitted effect of over 45% in size
Outline: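 Cells seeded at 3,000/well and allowed 5 hr at 37C, 0% CO2 before compound transfer and R1881 (0.5 nM final) addition; 16 hr later, live-cell protease fluorescence indicated cytotoxicity.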

[11] = target: Androgen receptor (Homo sapiens) (UniProt P10275); assay: qHTS assay to identify small molecule antagonists of the androgen receptor (AR) signaling pathway using the MDA cell line in the presence of 0.5 nM R1881 (AID 1259243); note: nearly all actives have a fitted effect of over 50% in size
Outline: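 Luminescence from an AR/GR-responsive MMTV-luciferase construct in MDA-kb2 breast carcinoma cells, read 30 min after ONE-Glo, following 16 hr co-treatment with compounds and 0.5 nM R1881.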

[12] = qHTS assay to identify small molecule HDAC inhibitors (AID 1259364);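 note: wild-type HCT-116 cells with endogenous class I/II HDAC activity; top concentration of the series differs between compounds; nearly all actives have a fitted effect of over 45% in size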
Outline: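 HCT-116 wt cells, 1,500/well, overnight attach. Compounds (DMSO) 2 h, 37 °C. HDAC-Glo I/II, 30 min RT. Luminescence.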

[13] = qHTS assay to identify small molecule HDAC inhibitors - cell viability counter screen (AID 1259365)
Outline: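 Wild-type HCT-116 cells, 1,500/well, cultured overnight, then compound-treated 2 h at 37 C. Viability measured as ATP luminescence with CellTiter-Glo after 30 min at room temperature.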

[14] = qHTS assay to identify small molecule agonists of the sonic hedgehog signaling (Shh) pathway - cell viability counter screen (AID 1259366); note: nearly all actives have a fitted effect of over 50% in size
Outline: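 NIH/3T3-derived Gli1-Luc reporter cells, 2,000 per well, received compound after 4 h and were treated about 23 h at 37C. Viability measured in the same wells by CellTiter-Fluor fluorescence after 1 h.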

[15] = qHTS assay to identify small molecule antagonists of the sonic hedgehog signaling (Shh) pathway - cell viability counter screen (AID 1259367); note: nearly all actives have a fitted effect of over 55% in size
Outline: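 Fluorescence read-out (CellTiter-Fluor, 1 hr at 37C) taken after 23 hr compound treatment of 3T3 Gli1-Luc cells stimulated with conditioned medium. Cells were seeded at 2,000 per well and pre-incubated 4 hr.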

[16] = qHTS assay to identify small molecule agonists of the sonic hedgehog signaling (Shh) pathway (AID 1259368; calls by dose curve;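 note: NIH/3T3-derived 3T3Gli1-Luc cells carrying a stable Gli1-driven firefly luciferase reporter; series mostly up to about 92 µM; nearly all actives have a fitted effect of over 15% in size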)
Outline: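 Following a 24 hr incubation with DMSO-dissolved compounds at 37 C, 5% CO2, Gli1-Luc NIH/3T3-derived cells received luciferase reagent for 30 min at room temperature prior to luminescence measurement.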

[17] = qHTS assay to identify small molecule antagonists of the sonic hedgehog signaling (Shh) pathway (AID 1259369; calls by dose curve; note: nearly all actives have a fitted effect of over 45% in size)
Outline: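 Read-out is luminescence from a firefly luciferase gene controlled by the Gli1 response element, in 3T3Gli1-Luc cells pre-incubated 4hr then exposed to compounds and conditioned medium for 24hr.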

[18] = A CellTox Green Cytotoxicity Assay to monitor cytotoxicity in HEK293 cells - 8 hour (AID 1224884); note: nearly all actives have a fitted effect of over 35% in size
Outline: as §3

[19] = target: Estrogen receptor (Homo sapiens) (UniProt P03372); assay: qHTS assay to identify small molecule antagonists of the estrogen receptor alpha (ER-alpha) signaling pathway using the BG1 cell line in the presence of 0.1 nM 17-beta-estradiol (AID 1259244); note: nearly all actives have a fitted effect of over 50% in size
Outline: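 Luciferase signal from VM7Luc4E2 ERE-reporter cells, co-dosed with test compound and 0.1 nM final 17beta-estradiol for 22 h, read with ONE-Glo.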

Measured: Potency

Chain of Estrogen receptor (Homo sapiens) (P03372 whole entry, looked up): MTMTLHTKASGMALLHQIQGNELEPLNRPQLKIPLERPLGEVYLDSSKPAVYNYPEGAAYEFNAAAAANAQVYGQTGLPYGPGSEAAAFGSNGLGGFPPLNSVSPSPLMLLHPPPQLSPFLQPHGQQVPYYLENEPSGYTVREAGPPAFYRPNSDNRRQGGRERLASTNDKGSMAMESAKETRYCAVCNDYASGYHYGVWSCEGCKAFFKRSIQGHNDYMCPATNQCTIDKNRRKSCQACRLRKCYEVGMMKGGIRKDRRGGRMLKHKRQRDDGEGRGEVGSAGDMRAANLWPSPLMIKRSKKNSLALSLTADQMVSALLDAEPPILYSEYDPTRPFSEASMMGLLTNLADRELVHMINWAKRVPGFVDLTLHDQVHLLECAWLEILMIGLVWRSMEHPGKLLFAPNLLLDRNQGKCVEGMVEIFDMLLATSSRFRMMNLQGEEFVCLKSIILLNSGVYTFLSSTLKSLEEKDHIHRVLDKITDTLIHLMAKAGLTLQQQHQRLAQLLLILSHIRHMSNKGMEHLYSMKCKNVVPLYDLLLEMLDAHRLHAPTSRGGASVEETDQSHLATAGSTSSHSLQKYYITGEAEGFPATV
Chain of Androgen receptor (Homo sapiens) (P10275 whole entry, looked up): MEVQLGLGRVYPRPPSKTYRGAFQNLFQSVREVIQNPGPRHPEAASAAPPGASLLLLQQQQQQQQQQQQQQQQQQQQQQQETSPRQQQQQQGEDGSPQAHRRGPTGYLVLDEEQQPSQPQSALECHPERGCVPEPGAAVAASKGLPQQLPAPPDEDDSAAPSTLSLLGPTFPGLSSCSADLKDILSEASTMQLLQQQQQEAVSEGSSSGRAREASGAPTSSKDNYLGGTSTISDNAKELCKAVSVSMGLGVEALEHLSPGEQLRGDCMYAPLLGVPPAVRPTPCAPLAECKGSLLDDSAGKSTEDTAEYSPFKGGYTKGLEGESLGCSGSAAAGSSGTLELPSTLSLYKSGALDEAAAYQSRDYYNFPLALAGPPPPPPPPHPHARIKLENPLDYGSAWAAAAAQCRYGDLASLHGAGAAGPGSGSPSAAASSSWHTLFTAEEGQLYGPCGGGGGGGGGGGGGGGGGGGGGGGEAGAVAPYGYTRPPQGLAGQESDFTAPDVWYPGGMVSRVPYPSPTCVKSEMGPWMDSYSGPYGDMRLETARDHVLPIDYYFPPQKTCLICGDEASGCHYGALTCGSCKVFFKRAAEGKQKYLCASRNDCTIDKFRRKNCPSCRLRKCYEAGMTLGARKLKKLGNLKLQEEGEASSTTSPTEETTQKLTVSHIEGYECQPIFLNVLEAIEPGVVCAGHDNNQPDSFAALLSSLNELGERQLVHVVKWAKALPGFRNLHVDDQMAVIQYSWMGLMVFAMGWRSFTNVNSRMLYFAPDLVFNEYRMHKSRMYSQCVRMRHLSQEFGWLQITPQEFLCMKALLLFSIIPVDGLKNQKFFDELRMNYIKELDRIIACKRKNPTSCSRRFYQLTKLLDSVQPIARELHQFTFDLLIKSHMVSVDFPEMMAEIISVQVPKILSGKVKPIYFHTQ

NCCCN(CCO)CCO
not listed: [18] | [19]
inactive: all other assays above

Nc1nc(CC(=O)O)cs1
not listed: [4] | [11] | [18] | [19]
inactive: all other assays above

FC(F)(F)C(F)(F)C(F)(F)C(F)(F)C(F)(F)C(F)(F)CCI
not listed: [3] | [11] | [15] | [19]
inactive: all other assays above

Cc1cccc(C(C)(C)C)c1O
not listed: [2] | [8] | [11] | [15] | [18]
inactive: all other assays above

CCCCOCCOCCOCCOCCO
not listed: [1] | [11]
inactive: all other assays above

COc1cc(C(C)(C)C)c(O)c(C(C)(C)C)c1
not listed: [2] | [5] | [6] | [8] | [11] | [15] | [19]
inactive: all other assays above

CCCCCC/C=C/C=O
not listed: [2] | [4] | [9] | [11] | [19]
inactive: all other assays above

CCCCCCCC/C=C\CCCCCCCC(N)=O
not listed: [2] | [4] | [19]
inactive: all other assays above
